HSF1 activator: HSF-1 activators, primary screen, NIH3T3-HGL cells, MG132 stress, luminescence, single point. NIH3T3-HGL HSF-1 luciferase reporter, 8 h; 100% = twice DMSO control signal. activation, % at 9 µM. hit rate 1.7% among 300,000;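 active = mean replicate activation of at least 50% with a set share of replicates each reaching 50%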
HSF1 inh: HSF1 inhibitors in luciferase reporter cells, primary screen, cell-based, NIH3T3, luminescence; NIH3T3-HGL HSE-luciferase, MG132-induced, luminescence 8 h; active compounds read low; activity change, negative = inhibition, % at 7.5 µM (by protocol); hit rate 0.77% among 300,000; AID 2098, 2009;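 active = more than half of replicate wells show activity change below -50%, luminescence cut by over half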;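 also: luciferase reports HSF-1 transcriptional activity via heat shock element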
LGR2 inh: inhibitors of bursicon-induced LGR2 CRE-luciferase signal, primary screen, cell-based, HEK293, CRE-luciferase reporter, bursicon stimulation | hit rate 0.35% among 380,000 | inhibition, % at 9.99 µM | AID 720647, 2013 | bursicon-stimulated, 4 h | Drosophila bursicon receptor LGR2 (rickets);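 active = drop in luminescence signal, shown as inhibition above about 50% in the replicate tests, limit read from the data, passing the limit was not always enough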;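 also: agonist challenge used bursicon conditioned medium at about half maximal strength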
TROY signal inh: inhibitors of TROY-driven NF-kB signaling, primary screen, Q293 LMP1-TROYcd cells, NF-kB luciferase, uHTS; Q293 LMP1-TROYcd NF-kB luciferase reporter, 4 h; inhibition, % at 10 µM; hit rate 0.98% among 360,000; AID 1347056, 2019;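 active = compounds whose plate-normalised and pattern-corrected inhibition of the luciferase reporter signal at the single screening dose is 50% or more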
TWEAK-Fn14 inh: inhibitors of TWEAK-Fn14 signaling, primary screen, luciferase reporter cells, uHTS. hit rate 2% among 360,000. AID 1159606, 2016. TWEAK-stimulated Fn14 reporter cells, luciferase luminescence, 8 h. inhibition, % at 10 µM; in the data active = inhibition above about 50%
EBV LMP1 NFkB: EBV LMP1-driven NF-kappaB luciferase reporter inhibitors, primary screen, cell-based, luminescence, single point | LMP1-induced NF-kappaB luciferase reporter cells | inhibition, % at 12.5 µM | hit rate 0.69% among 350,000 | AID 504558, 2011; in the data active = inhibition above about 41%
Of the large screens only hits and unclear results are named; the others gave an inactive call. Rows were chosen to be rich in hits. Some 3.6% of all compounds tested hit in one or more screens of this group.

COC(=O)c1cc2ccccc2c(=O)s1	TWEAK-Fn14 inh 85 (no result: LGR2 inh, TROY signal inh)
Cc1noc(C)c1NC(=O)Nc1ccc2c(c1)C(=O)N([C@@H](C)CO)C[C@H](C)[C@@H](CN(C)C)OCCCC[C@@H](C)O2	none (no result: HSF1 activator, HSF1 inh, TROY signal inh, TWEAK-Fn14 inh, EBV LMP1 NFkB)
COc1ccc(C(=O)N2CCN(c3ncnc4c(-c5ccccc5)nsc34)CC2)cc1	none (no result: LGR2 inh)
Cc1ccc2c(c1)N(Cc1ccc([N+](=O)[O-])cc1)C=NS2(=O)=O	HSF1 inh -65
COc1ccc(-c2nc(CN3CCN(c4cc(C)nc(C)c4)CC3)c(C)o2)c2ccccc12	none
O=C(NC1CCCCC1)c1csnn1	EBV LMP1 NFkB 89
CC(=O)N(C)C[C@H]1Oc2ncc(C#Cc3ccccc3F)cc2C(=O)N([C@H](C)CO)C[C@H]1C	none (no result: HSF1 activator, HSF1 inh, TROY signal inh, TWEAK-Fn14 inh, EBV LMP1 NFkB)
CS(=O)(=O)c1ccc(Sc2nc3ccccc3s2)c([N+](=O)[O-])c1	TWEAK-Fn14 inh 99, EBV LMP1 NFkB 56 (no result: LGR2 inh)
O=C(c1cc(-c2ccc3c(c2)OCO3)on1)N1CCN(c2ccccc2)CC1	TROY signal inh 65.0
CN(C)c1ccc(/C=N/NC(=O)C(O)(c2ccccc2)c2ccccc2)o1	none (no result: LGR2 inh)
O=C(O)CSc1nc(-c2ccccc2)nc2c1oc1ccccc12	HSF1 inh -68 (no result: LGR2 inh)
O=C(C1CCCC1)N1[C@@H](CO)[C@@H]2c3ccccc3N(S(=O)(=O)c3ccc(F)cc3)C[C@@H]21	none (no result: HSF1 activator, HSF1 inh, TROY signal inh, TWEAK-Fn14 inh, EBV LMP1 NFkB)
O=C(NCCc1ccncc1)[C@@H]1[C@@H](CO)[C@@H]2Cn3c(ccc(-c4cccc(F)c4)c3=O)[C@H]1N2	none (no result: HSF1 activator, HSF1 inh, TROY signal inh, TWEAK-Fn14 inh, EBV LMP1 NFkB)
O=C(C1CCCN(S(=O)(=O)c2cccc3nsnc23)C1)N1CC=C(c2ccccc2)CC1 (stereo unspecified)	TWEAK-Fn14 inh 51 (no result: HSF1 activator, HSF1 inh, LGR2 inh)
Cc1ccc(C)c(OCCn2nnc3ccccc32)c1	none
CCC(=O)Nc1cc2nn(-c3ccc(OC)cc3)nc2cc1C	LGR2 inh inconclusive, TROY signal inh 57, TWEAK-Fn14 inh 70
CSc1nsc(SCC(=O)Nc2ccc3c(c2)OCCO3)n1	HSF1 activator 54.8 (no result: LGR2 inh)
CN1c2ccc(C#Cc3cccnc3)cc2[C@H]2[C@H](CCN2C(=O)c2cccnc2)[C@H]1CO	none (no result: HSF1 activator, HSF1 inh, TROY signal inh, TWEAK-Fn14 inh, EBV LMP1 NFkB)
Cc1ccc(Nc2c(-c3ccc(C)o3)nc3ncccn23)cc1	none
Cc1ccc(-c2nc3cc(N)ccc3o2)cc1Br	none
CCOC(=O)CCCNC(=O)CSc1nnc(-c2ccccc2)c(-c2ccccc2)n1	none
O=C(O)c1cccc(NC(=S)N/N=C/c2ccccn2)c1	LGR2 inh 72
O=C(N/N=C(/CC(=O)c1cccs1)C(F)(F)F)c1ccc(O)cc1	EBV LMP1 NFkB 49
Clc1c(Cl)c(Cl)c2n[nH]nc2c1Cl	TROY signal inh 59.9 (no result: HSF1 activator)
CCCNC(=O)N1CCCC(C(=O)c2cccc(Cl)c2)C1 (stereo unspecified)	HSF1 inh -54
CCOC(=O)c1c(C)[nH]c(C)c1S(=O)(=O)N1CCN(c2ccc(F)cc2)CC1	HSF1 activator 63
Cc1ccc(Cn2ccc(NC(=O)c3nn(C)cc3[N+](=O)[O-])n2)cc1	HSF1 activator 76
C[C@@H]1CN([C@@H](C)CO)S(=O)(=O)c2ccc(C#CCN(C)C)cc2O[C@@H]1CN(C)Cc1ccncc1	none (no result: HSF1 activator, HSF1 inh, TROY signal inh, TWEAK-Fn14 inh, EBV LMP1 NFkB)
CO[C@H]1CN(C)C(=O)c2cc(NC(=O)Nc3cccc(F)c3)ccc2OC[C@@H](C)NC[C@@H]1C	none (no result: HSF1 activator, HSF1 inh, TROY signal inh, TWEAK-Fn14 inh, EBV LMP1 NFkB)
CSc1ccc(/C=N/NC(=O)c2sccc2C)cc1	HSF1 activator 62, TWEAK-Fn14 inh 55 (no result: LGR2 inh)
C[C@@H]1CCCCO[C@@H](CN(C)Cc2ccc(C(F)(F)F)cc2)[C@@H](C)CN([C@@H](C)CO)C(=O)c2cc(NC(=O)CCC(F)(F)F)ccc2O1	none (no result: HSF1 activator, HSF1 inh, TROY signal inh, TWEAK-Fn14 inh, EBV LMP1 NFkB)
C[C@H](CO)N1C[C@H](C)[C@@H](CN(C)Cc2ccc3cccnc3c2)OCc2cn(nn2)CCCC1=O	none (no result: HSF1 activator, HSF1 inh, TROY signal inh, TWEAK-Fn14 inh, EBV LMP1 NFkB)

Compound activity deposited in PubChem BioAssay by several laboratories.
